# Measurements from PubChem BioAssay AID651871 (Sanford-Burnham Center for Chemical Genomics, 2012).
# Values joined by “and” are separate entries in the source; they are usually repeats but may differ in a detail not shown here. Equal entries are not always repeated.
# System: HL-1
# Test: cardiomyocyte survival under oxidative or metabolic stress – cell-based, panel, H9c2 and HL-1, ATP luminescence, set 2, SAR follow-up (AID 651871);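 note: cells exposed to stressor for 2 h before ATP readout; reference of the scale not given here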
# Settings: H9c2/HL-1 cardiomyocytes, 2-deoxyglucose stress, with 2-deoxyglucose, run 15, at 19.8 µM (top of the series)
compound,measurement,value
COc1ccc2c(c1OC)C(=O)N1c3ccccc3C(=O)N(Cc3cccc(Cl)c3Cl)C21 (stereo unspecified),activity (protection/inhibition),69.2% and 28.8%
